The text below walks through data of PubChem BioAssay AID504854 (Southern Research Specialized Biocontainment Screening …, 2011).

Potency and affinity values are given separately. Calls of active or inactive are those of the source. How the calls were made is not given here.

The assay can be described thus: Vero cell cytotoxicity, dose response, cytotoxicity control for M. tuberculosis growth inhibitor project, Vero cells, purified and synthesized compounds, set 4 (AID 504854). The conditions noted are these: series mostly up to 100 µM; viability: at the top concentration.
`O=c1[nH]c(=S)[nH]c2ccccc12`: the viability (as a rule, a read-out of living cells in per cent, often relative to untreated cells) is 94.9% (inactive).
For `Cc1cnc(SCC(=O)NC2CCCCC2)[nH]c1=O` the value was 86.8% (inactive); for `Cn1c(SCC(=O)NC2CCCCC2)nc2ccccc2c1=O`, 95.2% (inactive).
Consider `O=C(CSc1ncccn1)NC1CCCCC1`, for which the “viability” value is 91.7% (inactive).
For `Nc1c(C(=O)NC2CCCCC2)nsc1C(=O)OCC(=O)NC1CCCCC1` the value was 96.5% (inactive); for `CCSc1nc(C)c(C)c(=O)[nH]1`, 94.9% (inactive); for `Cc1nc(SCc2ccccc2Cl)[nH]c(=O)c1C`, 97.2% (inactive).
Regarding `Cc1nc(SCC(=O)N(C)c2ccccc2)[nH]c(=O)c1C`, the “viability” value was 97% (inactive).
For `O=C(CSc1nc2ccccc2c(=O)[nH]1)NC1CCCCC1` the value was 96.3% (inactive); for `Cc1nc(SCC(=O)NC2CCCC2)[nH]c(=O)c1C`, 106% (inactive).
For `Cc1[nH]c(=S)[nH]c(=O)c1C` the value was 92.8% (inactive); for `Cc1cc(=O)[nH]c(SCC(=O)NC2CCCCC2)n1`, 86.1% (inactive).
For `Cc1cccc(/C=C/C(=O)c2ccc([N+](=O)[O-])o2)c1` the value was 102% (inactive); for `O=C(CSc1nc2ccccc2c(=O)[nH]1)N1CCOCC1`, 84.2% (inactive); for `O=C(CSc1ccccn1)NC1CCCCC1`, 93.5% (inactive).
As to `NC(=O)CSc1nc2ccccc2c(=O)[nH]1`, the “viability” value is 98.6% (inactive).
For `CN(C)C(=O)CSc1nc2ccccc2c(=O)[nH]1` the value was 105% (inactive); for `Cc1nc(SCC(=O)NCCC(C)C)[nH]c(=O)c1C`, 89.4% (inactive).
The result for `CC[N+](C)(CC)CCCCOc1ccc2c(c1)C(=O)c1cc(OCCCC[N+](C)(CC)CC)ccc1-2` reads 92.3% (inactive); that for `CCOC1OC(=O)C(Cl)=C1Nc1ccccc1C` (stereo not drawn), 93.3% (inactive); that for `CCC(Sc1nc2ccccc2c(=O)[nH]1)C(=O)NC1CCCCC1` (stereo not drawn), 97.8% (inactive).
The result for `Nc1cc(=O)[nH]c(SCC(=O)NC2CCCCC2)n1` reads 91.4% (inactive); that for `CCOC(=O)CSc1nc(C)c(C)c(=O)[nH]1`, 95.6% (inactive); that for `CC(C)CCNC(=O)CSc1nc2ccccc2c(=O)[nH]1`, 92.4% (inactive).
With `Cc1cc(=O)[nH]c(=S)[nH]1`, the “viability” value was 108% (inactive).
For `Cc1nc(SCC(N)=O)[nH]c(=O)c1C` the value was 92% (inactive); for `CN1CCC(NC(=O)CSc2nc3ccccc3c(=O)[nH]2)CC1`, 94.4% (inactive).
Consider `O=C(CSc1nccc(=O)[nH]1)NC1CCCCC1`, for which the “viability” value is 90.6% (inactive).
The result for `COc1ccc(NC(=O)CSc2nc3ccccc3c(=O)[nH]2)cc1` reads 86.4% (inactive); that for `Cc1c[nH]c(=S)[nH]c1=O`, 99.7% (inactive); that for `COC(=O)c1ccc(CNc2c(N3CCCC3)c(=O)c2=O)cc1`, 93.3% (inactive).
For `Cc1ccc(NC(=O)COC(=O)CCc2c[nH]c3ccccc23)cc1[N+](=O)[O-]` the value was 95.8% (inactive).
The result for `COc1cccc(NC(=O)CSc2nc3c(c(=O)[nH]2)CCC3)c1` reads 87.3% (inactive).
